From PubChem BioAssay (NCI) come the findings set out here.

The structures appear in SMILES notation. This is part of a sample that, as a whole, favours compounds with a hit. Of some 83,000 tested, about 20% had one in any assay.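 The test compound was applied at a single concentration to cells in 96-well plates for 48 hours, and percent growth was recorded.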 Values without a mark were called inactive. Calls of active or inactive are those of the source. Rule for the calls: active = growth percent below 10; inactive = the rest.

Common to all, as to assay: NCI-60 one-dose screen, 48 h (100 = growth as untreated, 0 = no growth, -100 = all killed)
Common to all, as to conditions: 10 µM unless noted

For test [1], the system named is DU-145 prostate.
Test [2] deals with K-562 leukemia.
The subject of test [3] is MALME-3M melanoma.
Test [4] concerns MDA-MB-231 breast.
The subject of test [5] is RXF 393 renal.
Test [6] has as its system SF-268 CNS.
For test [7], the system named is SF-295 CNS.
Test [8] has as its system SF-539 CNS.
The subject of test [9] is UACC-257 melanoma.
In test [10] the test system is M14 melanoma.
In test [11] the test system is HCT-15 colon.
Test [12] concerns HT29 colon.
Test [13] deals with SNB-75 CNS.
Test [14] concerns SNB-19 CNS.
Test [15] has as its system U251 CNS.
For test [16], the system named is PC-3 prostate.
Test [17] relates to SK-MEL-5 melanoma.
For test [18], the system named is UACC-62 melanoma.
The subject of test [19] is LOX IMVI melanoma.
Test [20] relates to SK-MEL-28 melanoma.

As for `O=C1/C(=C\c2cccc3nccnc23)SC(=S)N1CCc1ccc(O)cc1`, the growth in test [1] is 98.1%; in test [2] it was 88.5%; in test [3], 87.3%; in test [4] it was 83.8%; in test [5] it was 107%; in test [6] it was 97%. In addition, the growth is 101% in [7]; 97.7% in test [8]; 100% in [9]; 96.3% in test [10]; 101% in test [11]; 116% in [12]. Further, the growth in test [13] was 89%; in test [14], 94.4%; in test [15] it was 107%; in test [16] it was 84%; in test [17], 95%; in test [18], 76.4%. Moreover, the growth in test [19] is 94.5%; in test [20] it was 99.5%.

Take `COc1cc(-c2nc3sccn3c2-c2ccnc(NCCNS(=O)(=O)c3ccc(Cl)cc3)n2)ccc1F`: the growth in test [1] was 32.3%; in test [2], 13.6%; in [3], 31.3%; in test [4] it was 69%; in [5] it was 33.2%; in [6], 30.6%. Further, the growth is 40.5% in test [7]; 80% in test [8]; 45.1% in [9]; 21.5% in test [10]; 20.6% in test [11]; 22.8% in test [12]. Further, the growth in test [13] is 85.6%; in test [14], 78.8%; in test [15], 55.6%; in test [16] it was 13.1%; in [17], -14.7% (active); in test [18], -45.3% (active). Also, the figures for the growth in [19] and in test [20] were 19.2% and 44.9%, respectively.

As to `COc1ccc(/C(C)=C(/c2ccc(OCCCN(C)C)cc2)c2ccc(OC(=O)c3ccccc3)cc2)cc1`, the growth in test [1] is 102%; in [2], 38.9%; in [3] it was 83.6%; in [4], 71.1%; in test [5] it was 66.7%; in test [6], 77.8%. Further, the growth in test [7] was 89.8%; in test [8], 89.1%; in [9], 89.7%; in test [10] it was 66.4%; in [11] it was 63%; in test [12] it was 9.02% (active). The growth in test [13] is 105%; in test [14], 94.8%; in [15], 68.2%; in [16], 73.4%; in [17], 85.7%; in test [18], 88.7%. Moreover, the values for the growth in [19] and in test [20] were -2.62% (active) and 85.2%, respectively.

Take `CCOC(=O)C(=Cc1ccc(-c2ccccc2)cc1)C(=O)OCC`: the growth in test [1] is 36.6%; in [2], 20%; in test [3] it was 70.6%; in test [4], 53.3%; in test [5] it was 43%; in test [6] it was 37.5%. Moreover, the growth in test [7] is 52.5%; in [8], 21.4%; in test [9], 44.4%; in test [10], 42.5%; in [11], 13.3%; in test [12] it was 4.16% (active). Moreover, the growth in test [13] is 38%; in test [14], 54.9%; in test [15] it was 21.3%; in test [16], 31.8%; in [17] it was 54.8%; in [18] it was 35.4%. In addition, the growth is -56.6% (active) in test [19] and 31.1% in [20].

For the compound `CCOC(=O)c1[nH]c2c(c1C)-c1[nH]c(=O)c(S(=O)(=O)c3ccccc3)cc1SC2`, the growth is 15.4% [100 µM] in test [1]; 49.8% [100 µM] in test [2]; 4.32% [100 µM] (active) in test [3]; 25.6% [100 µM] in test [4]; -5.27% [100 µM] (active) in [5]; 21.8% [100 µM] in [6]. Besides, the growth in [7] was 8.44% [100 µM] (active); in test [8], 30% [100 µM]; in test [9] it was 66.8% [100 µM]; in test [10], 51.8% [100 µM]; in [11] it was 72.8% [100 µM]; in [12], 13.4% [100 µM]. For the same compound, the growth was 17% [100 µM] in test [13]; 94.7% [100 µM] in [14]; 31.9% [100 µM] in test [15]; -29.5% [100 µM] (active) in test [16]; 35.9% [100 µM] in [17]; 21.2% [100 µM] in test [18]. Moreover, the growth in test [19] is 50% [100 µM]; in test [20] it was 20.7% [100 µM].

As for `CN(C)CCN1C(=O)c2cccc3c(/C=C/CN4C(=O)c5cccc6cccc(c56)C4=O)ccc(c23)C1=O`, the growth in [1] was 113%; in test [2], -46.8% (active); in test [3] it was -62.4% (active); in test [4], -57.4% (active); in test [5], 57%; in [6], 101%. Further, the growth in [7] was 106%; in [8], 92.8%; in [9] it was 92%; in test [10] it was 77.9%; in test [11] it was -75.6% (active); in [12], 94%. Besides, the growth in test [13] is 90.6%; in test [14], 18.7%; in [15], 90.8%; in test [16], 71.7%; in test [17], 82.2%; in test [18], 98.7%. Further, the growth in test [19] is 30.3%; in test [20], -56.5% (active).

As to `CCOC(=O)CC1CSC(Nc2ccccc2)=N1` (stereo not given), the growth in test [1] is 103%; in [2] it was 96.4%; in test [3] it was 102%; in test [4] it was 105%; in [5] it was 114%; in test [6] it was 98.7%. The growth is 104% in test [7]; 105% in [8]; 97.9% in test [9]; 103% in test [10]; 107% in test [11]; 96.8% in test [12]. For the same compound, the growth is 99.7% in test [13]; 104% in test [14]; 99.5% in test [15]; 99.9% in test [16]; 103% in [17]; 99.7% in test [18]. The growth in test [19] is 97.3%; in [20], 115%.

For `CCCCNC(=O)Oc1ccc(/C(=C(/C)Cc2ccc(OC)cc2)c2ccc(OCCN3CCCCC3)cc2)cc1`, the growth in [1] is 92.1%; in test [2], -14.1% (active); in test [3], 79.1%; in [4], 87.6%; in [5], 71.5%; in test [6], 81.2%. For the same compound, the growth is 86.8% in test [7]; 80.4% in [8]; 99.2% in test [9]; 31% in [10]; 32.3% in test [11]; 2.86% (active) in [12]. Besides, the growth was 64.8% in test [13]; 77.1% in test [14]; 54.7% in test [15]; 59% in test [16]; 57% in [17]; 67.7% in test [18]. Besides, the results for the growth in [19] and in test [20] were 70.4% and 78.2%, respectively.
